Screening results deposited in PubChem by National Center for Advancing Translational Sciences (NCATS).
In the library only some 19% were active in any assay of this set; here they are far more common.
IL1B secr inh: qHTS for Inhibitors of Inflammasome Signaling: IL-1-beta AlphaLISA Primary Screen. THP-1 LPS/ATP IL-1B secretion, AlphaLISA, 16 h; stronger effect = lower value. activity change, % at 57.5 µM. hit rate 4.7% among 360,000. AID 743279, 2014; in the data active = activity change below about -50%; inconclusive = mostly about -30% to -49%; note: % is set by controls: 0 for no effect and ±100 for the full control effect
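Secreted IL-1B measured by AlphaLISA bead assay after 16 h compound exposure of THP-1 cells; compounds (final up to 57.5 uM) added 1 h before LPS (250 ng/mL) and ATP (1.25 mM) stimulation; lower signal means less secretion.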
HepG2 viability: qHTS for Inhibitors of TGF-b: Cytotox Counterscreen. hit rate 0.76% among 410,000. Potency, µM (titrated, usually from 46.1 µM), for the others: at the highest dose activity change, negative = cytotoxicity, usual class: cytotoxic. HepG2 CAGA-GFP viability, ATP luminescence, 18 h; note: potency is the fitted concentration of half-maximal effect
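CellTiter-Glo luminescence gave cytotoxicity after 18 hours at 37 degrees C. The cells were HepG2 CAGA-GFP in 1% FBS DMEM, stimulated with 500 pg/mL TGF-beta after compound addition. %Activity was normalised to no-cell wells (complete cell-killing) and DMSO (no toxicity), and curves were fitted and classified.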
TDP1 block: qHTS Assay for Inhibitors of Tyrosyl-DNA Phosphodiesterase (TDP1); hit rate 0.28% among 350,000; recombinant TDP1, AlphaScreen DNA substrate cleavage; Potency, µM (top dose mostly 130 µM), inactives show at the top dose activity change, negative = inhibition, usual class: inhibitors; note: potency is the fitted concentration of half-maximal effect; % is set by controls: 0 for no effect and ±100 for the full control effect; nearly all actives have a fitted effect of over 40% in size
Target sequence (Q9NUW8 whole entry, looked up): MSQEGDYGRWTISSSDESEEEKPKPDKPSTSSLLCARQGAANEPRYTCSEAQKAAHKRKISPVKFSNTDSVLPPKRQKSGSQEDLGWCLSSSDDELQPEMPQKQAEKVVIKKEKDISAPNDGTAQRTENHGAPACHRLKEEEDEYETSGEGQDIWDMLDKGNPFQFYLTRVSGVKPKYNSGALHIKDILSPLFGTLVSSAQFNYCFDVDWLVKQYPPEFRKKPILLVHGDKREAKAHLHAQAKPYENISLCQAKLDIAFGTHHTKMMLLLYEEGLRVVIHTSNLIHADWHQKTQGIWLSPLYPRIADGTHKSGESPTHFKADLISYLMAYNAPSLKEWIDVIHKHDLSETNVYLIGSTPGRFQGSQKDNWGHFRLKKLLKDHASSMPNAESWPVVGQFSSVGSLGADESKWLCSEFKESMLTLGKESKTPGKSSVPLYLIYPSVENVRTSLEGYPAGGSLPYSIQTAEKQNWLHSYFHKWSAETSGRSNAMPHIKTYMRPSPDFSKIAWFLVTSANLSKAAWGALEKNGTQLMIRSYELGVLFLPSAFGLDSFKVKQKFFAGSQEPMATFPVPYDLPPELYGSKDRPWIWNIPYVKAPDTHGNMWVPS
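Enzyme-compound mixtures sat 15 min at room temperature, followed by a 5 min reaction with 15 nM final substrate and 10 min with AlphaScreen beads. Recombinant human Tdp1 was used at 1 nM final.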
TDP1 cell noCPT: qHTS for Inhibitors of human tyrosyl-DNA phosphodiesterase 1 (TDP1): qHTS in cells in absence of CPT. hit rate 15% among 420,000. Potency, µM (series often up to 46.2 µM), inactives show at the highest dose activity change, negative = growth inhibition, usual class: inhibitors. AID 686978, 2013. DT40 Tdp1-/- hTDP1 cells, no CPT, ATP luminescence, 48 h; note: potency is the fitted concentration of half-maximal effect; % is set by controls: 0 for no effect and ±100 for the full control effect; nearly all actives have a fitted effect of over 55% in size
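Seeded 400 DT40-hTDP1 cells/well (vehicle DMSO, no 20 nM CPT); pinned compounds; ≥48 hr at 37 °C; CellTiter-Glo luminescence as viability measure.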
TGFb inhibitor: qHTS for Inhibitors of TGF-b; hit rate 1.2% among 410,000; HepG2 CAGA-GFP TGF-b/SMAD3 reporter, GFP fluorescence, 18 h; TGF-beta stimulated, 500 pg/mL final; Potency, µM (titrated, usually from 46.1 µM), inactives show at the top dose activity, negative = inhibition, usual class: inhibitors; note: potency is the fitted concentration of half-maximal effect; % is set by controls: 0 for no effect and ±100 for the full control effect; nearly all actives have a fitted effect of over 65% in size
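Using HEPG2 CAGA-GFP reporter cells at 1000 cells/well, we pinned test compounds, stimulated with recombinant TGF-beta (500 pg/mL final) and measured total well GFP after 18 h.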
TDP1 cell CPT: qHTS for Inhibitors of human tyrosyl-DNA phosphodiesterase 1 (TDP1): qHTS in cells in presence of CPT; chicken DT40 Tdp1-/-;hTDP1 cells + 20 nM CPT, ATP luminescence, 48 h; Potency, µM (titrated, usually from 46.2 µM), for inactives: at the top dose activity change, negative = growth inhibition, usual class: inhibitors; hit rate 12% among 420,000; AID 686979, 2013; note: potency is the fitted concentration of half-maximal effect; % is set by controls: 0 for no effect and ±100 for the full control effect; nearly all actives have a fitted effect of over 55% in size
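Cell growth measured by CellTiter-Glo luminescence after a minimum 48 h, 37 C compound exposure with 20 nM CPT in Tdp1-knockout DT40 cells stably expressing hTDP1, seeded 400/well; qHTS titration format.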
Numbers without * were called inactive; ! = repeats disagree; [ ] = another dose, or the depositor's remark. Unless noted, calls come from the whole dose curve; as a rule, active = well fitted curve in the direction sought with a large enough effect; inconclusive = small, poorly fitted or top-dose-only effect, or another doubt; inactive = no such curve, though single readings can be large; an effect the other way counts as inactive or inconclusive.

Screening N#Cc1nn(-c2c(Cl)cc(C(F)(F)F)cc2Cl)c(N)c1S(=O)C(F)(F)F (stereo not drawn) returned TDP1 block 2.4%, TDP1 cell noCPT 8.57µM* and TDP1 cell CPT 9.62µM*.
Screening NC(=O)c1cc([N+](=O)[O-])cc([N+](=O)[O-])c1 returned IL1B secr inh 27.3, HepG2 viability -7.6%, TDP1 block 4.3%, TDP1 cell noCPT inconclusive, TGFb inhibitor -1.4% and TDP1 cell CPT inconclusive.
Screening CCCNS(=O)(=O)c1ccc(OCC(=O)N2CCN(Cc3ccc4c(c3)OCO4)CC2)cc1 returned IL1B secr inh -19.7, HepG2 viability -7.3%, TDP1 block -3.3%, TDP1 cell noCPT 11.6µM*, TGFb inhibitor 0.0% and TDP1 cell CPT inconclusive.
C=C1C2CC[C@@]3(C)C(c4ccoc4)OC(=O)C[C@@]13OC1CC(=O)C(C)(C)C(C(OC(C)=O)C(=O)OC)[C@@]12C (stereo partly drawn) was read as TDP1 block 6.2%, TDP1 cell noCPT -13.6% and TDP1 cell CPT inconclusive.
For O=c1c2ccccc2nc(-c2cccs2)n1-c1ccccc1 the results were IL1B secr inh 9.0, HepG2 viability -3.2%, TDP1 block 0.0%, TDP1 cell noCPT 23.1µM*, TGFb inhibitor -11.8% and TDP1 cell CPT inconclusive.
Screening CC(C)CCn1c(=O)c(C(=O)Nc2ccccc2S(N)(=O)=O)c(O)c2ccccc21 returned IL1B secr inh 1.8, HepG2 viability -16.4%, TDP1 block 2.3%, TDP1 cell noCPT 5.17µM*, TGFb inhibitor 20µM* and TDP1 cell CPT 4.61µM*.
For COc1ccc(CN2Cc3cc(N4CCOCC4)ccc3-n3nncc3C2)cc1 the results were IL1B secr inh -21.7, HepG2 viability 0.7%, TDP1 cell noCPT inconclusive, TGFb inhibitor -20.1% and TDP1 cell CPT 20.6µM*.
Cc1nc2ccccc2c(=O)n1-c1cccc(O)c1 was read as IL1B secr inh 33.5, HepG2 viability -1.9%, TDP1 block 7.0%, TDP1 cell noCPT -17.0%, TGFb inhibitor -15.1% and TDP1 cell CPT -18.3%.
`O=C(c1ccc(Cl)cc1)C1CCCN(Cc2ccc3nonc3c2)C1` (stereo not drawn) gave IL1B secr inh 13.5, HepG2 viability -31.5%, TDP1 block 2.7%, TDP1 cell noCPT inconclusive, TGFb inhibitor inconclusive and TDP1 cell CPT 16.4µM*.
Screening O=c1cc(CN2CC=C(c3ccccc3)CC2)c2c(ccc3ccccc32)o1 returned IL1B secr inh 26.3, HepG2 viability -3.8%, TDP1 block 2.7%, TDP1 cell noCPT 20.6µM*, TGFb inhibitor -21.7% and TDP1 cell CPT inconclusive.
`c1ccc(N2CCCC3(CCNCC3)C2)nc1` gave TDP1 cell noCPT 16.4µM* and TDP1 cell CPT inconclusive.
`COC(=O)C1=C(c2ccc(S(C)(=O)=O)cc2)C[C@@H]2CC[C@H]1N2C(=O)N1CCC(O)CC1` gave IL1B secr inh 6.2, HepG2 viability 6.7%, TDP1 cell noCPT -11.2%, TGFb inhibitor 2.2% and TDP1 cell CPT -1.1%.
O=C(CN1C(=O)c2ccccc2C1=O)N1CCN(c2nnc(-c3ccccc3)c3ccccc23)CC1 was read as IL1B secr inh 9.8, HepG2 viability -7.6%, TDP1 block 2.3%, TDP1 cell noCPT inconclusive, TGFb inhibitor -2.0% and TDP1 cell CPT -18.5%.
Screening CN(Cc1cccc(-c2cccnc2)c1)C(=O)Oc1ccc([N+](=O)[O-])cc1 returned IL1B secr inh -24.9, TDP1 cell noCPT inconclusive and TDP1 cell CPT 18.4µM*.
Screening Cc1ccc(C)c(NP(=O)(Oc2ccccc2)Oc2ccccc2)c1 returned IL1B secr inh inconclusive, HepG2 viability -39.4%, TDP1 cell noCPT 16.4µM*, TGFb inhibitor inconclusive and TDP1 cell CPT inconclusive.
For CCCN1CCC[C@@H](c2cccc(C#N)c2)C1 the results were TDP1 block 9.6%[56.1 µM].
For Fc1ccc2c(c1)nnn2C1CCN(Cc2c(Cl)cccc2Cl)CC1 the results were IL1B secr inh -2.6, HepG2 viability -12.8%, TDP1 block 3.6%[56.1 µM], TDP1 cell noCPT 18.4µM*, TGFb inhibitor -6.9% and TDP1 cell CPT 18.4µM*.
Screening COC(=O)C1=C(c2ccc(F)cc2OCc2ccccc2)C[C@@H]2CC[C@H]1N2C(=O)NCCOc1ccccc1Cl returned IL1B secr inh -5.0, HepG2 viability -9.5%, TDP1 block 0.6%, TDP1 cell noCPT 16.4µM*, TGFb inhibitor inconclusive and TDP1 cell CPT 20.6µM*.
`O=CC=O` gave TDP1 block 13.8%, TDP1 cell noCPT -19.0% and TDP1 cell CPT 11.1%.
For O=C1c2ccccc2C(=O)c2ccccc21 the results were TDP1 block 2.1%, TDP1 cell noCPT -2.3% and TDP1 cell CPT -11.1%.
For Cc1ccc(C(=O)Nc2ccc(Cl)cc2C(=O)c2ccccc2)cc1 the results were IL1B secr inh -0.6, HepG2 viability -21.4%, TDP1 cell noCPT -3.8%, TGFb inhibitor -6.3% and TDP1 cell CPT -11.2%.
`COc1ccc(C/C(=N\OC(C)=O)c2ccc(OC)cc2)cc1` gave IL1B secr inh 13.7, HepG2 viability -0.8%, TDP1 cell noCPT inconclusive, TGFb inhibitor -11.4% and TDP1 cell CPT -4.4%.
For c1ccc2c(c1)[IH]c1ccccc1-2 the results were IL1B secr inh -93.7*, HepG2 viability -47.1%, TDP1 cell noCPT 0.0517µM*, TGFb inhibitor 4.47µM* and TDP1 cell CPT 0.0517µM*.
`Cc1cc(NC(=O)c2cccn(Cc3cccc([N+](=O)[O-])c3)c2=O)no1` gave HepG2 viability -9.3%, TDP1 block -2.6%, TDP1 cell noCPT -12.1%, TGFb inhibitor -1.2% and TDP1 cell CPT -14.1%.
Screening COC(=O)C1=C(c2ccc(OC)c(OC)c2)C[C@@H]2CC[C@H]1N2C(=O)N1CCc2cc(OC)c(OC)cc2C1 returned IL1B secr inh -4.5, HepG2 viability 0.1%, TDP1 block 3.8%, TDP1 cell noCPT inconclusive, TGFb inhibitor 4.7% and TDP1 cell CPT inconclusive.
Screening Oc1c(Cl)c(Cl)c(Cl)c(Cl)c1Cl returned IL1B secr inh -11.3, HepG2 viability -37.3%, TDP1 block 2.7%, TDP1 cell noCPT 20.6µM*, TGFb inhibitor inconclusive and TDP1 cell CPT inconclusive.
Cl.Cl.Cl.Cl.Cl.Cl.N.N.N.N.NNNNN.NNNNN.O.O.[Ru].[Ru].[Ru] was read as TDP1 block 20.2%, TDP1 cell noCPT inconclusive and TDP1 cell CPT inconclusive.
